Only a selection was taken, and hits are over-represented in it overall.
Shiga toxin inh: inhibitors of Shiga toxin in Vero cells. Vero cells, Shiga toxin protein synthesis inhibition reporter. inhibition, % at 38.7 µM. 9.2% of 290,000 active; in the data active means inhibition mostly above about 28%, no sharp cut-off; inactive means mostly below about 43%; further: 0% is about no effect
Cycloheximide cs: affects cycloheximide protein synthesis inhibition readout, counter-screen | cell reporter, cycloheximide protein synthesis inhibition counterscreen | max response, % | 12% of 300,000 active | AID 2314; in the data active means max response mostly above about 13%, no sharp cut-off; inactive means mostly below about 14%; further: read at 38.3 µM for the half of the compounds with a filed dose; 0% is about no effect
SARS PLpro yeast: SARS-CoV PLP inhibition in yeast; Potency, µM (titrated, usually from 32.9 µM), for the others: at the highest dose activity, positive = growth rescue, most hits filed as activators; 0.19% of 330,000 active; AID 485353; S. cerevisiae expressing SARS-CoV PLpro, growth rescue; further: potency means the concentration at half of the fitted maximal effect; 0% is about no effect; nearly all actives have a fitted effect of over 55% in size
TbPYK inhibitor: T. brucei pyruvate kinase inhibition; Q57TT1; TbPYK enzyme, Kinase-Glo Plus ATP luminescence, 45 min; Potency, µM (titrated, usually from 76.8 µM), for the others: top-dose activity, negative = inhibition, most hits filed as inhibitors; 0.12% of 410,000 active; active means well fitted curve in the direction sought with a large enough effect; an effect the other way counts as inactive or inconclusive; further: potency means the concentration at half of the fitted maximal effect; on the % scale 0 is the no-effect control and ±100 the full control effect; nearly all actives have a fitted effect of over 50% in size
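Glycolytic pyruvate kinase of T. brucei was incubated with substrate, test compound and 130 uM ADP for 45 minutes at room temperature. Luminescent Kinase-Glo Plus signal was measured after 10 minutes.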
LmPK inhibitor: blocks Leishmania mexicana pyruvate kinase activity; purified LmPK, Kinase-Glo ATP luminescence, 1 h; 0.37% of 290,000 active; Q27686; Potency, µM (series often up to 57.5 µM), for the others: top-dose activity change, negative = inhibition, most hits filed as inhibitors; active means well fitted curve in the direction sought with a large enough effect; an effect the other way counts as inactive or inconclusive; further: potency means the concentration at half of the fitted maximal effect; on the % scale 0 is the no-effect control and ±100 the full control effect
Target sequence (Q27686 whole entry, looked up): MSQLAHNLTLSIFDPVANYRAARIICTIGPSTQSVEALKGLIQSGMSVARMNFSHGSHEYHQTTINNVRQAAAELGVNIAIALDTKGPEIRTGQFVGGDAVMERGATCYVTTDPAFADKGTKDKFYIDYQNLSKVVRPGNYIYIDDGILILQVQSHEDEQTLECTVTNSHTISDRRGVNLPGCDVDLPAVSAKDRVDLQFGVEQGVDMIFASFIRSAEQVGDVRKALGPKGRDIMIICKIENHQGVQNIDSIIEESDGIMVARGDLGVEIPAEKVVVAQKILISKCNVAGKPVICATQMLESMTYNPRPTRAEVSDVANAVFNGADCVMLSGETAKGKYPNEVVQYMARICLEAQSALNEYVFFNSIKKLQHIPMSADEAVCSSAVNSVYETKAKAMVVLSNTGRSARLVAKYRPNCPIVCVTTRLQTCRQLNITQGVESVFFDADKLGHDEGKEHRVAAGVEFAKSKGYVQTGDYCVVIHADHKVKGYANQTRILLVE
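Purified LmPK (0.1 nM) with 0.5 mM PEP and 0.1 mM ADP in imidazole buffer pH 7.2 with MgCl2/KCl, 1 h at room temperature. ATP formed was read by luciferase luminescence and normalized to no-enzyme and uninhibited controls.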
NS1 inh: inhibitors of influenza NS1 protein function; Potency, µM (doses to about 46.1 µM), for inactives: at the highest dose activity, positive = more growth; 0.4% of 270,000 active; AID 2326; further: potency means the concentration at half of the fitted maximal effect; actives are rising curves; nearly all actives have a fitted effect of over 50% in size
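A cell-based growth assay was used: compounds that relieve NS1-induced slow growth of budding yeast raise OD600. Assay medium was yeast nitrogen base with ammonium sulphate and -URA supplement, pH 6.0, with 2% galactose.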
* marks the source's active call; other numbers are inactive results; ? = inconclusive; · = no result given. Unless noted, the call rests on the fitted dose curve.

SMILES	Shiga toxin inh	Cycloheximide cs	SARS PLpro yeast	TbPYK inhibitor	LmPK inhibitor	NS1 inh
CNc1nc(-c2ccc([N+](=O)[O-])cc2)cs1	52.7*	31.7*	5.6%	4.1%	-1.9%	0.3%
O=C(CSc1nc(-c2ccccc2)cs1)N1CCN(C(=O)c2ccco2)CC1	12.6	18.2*	-1.6%	-0.6%	5.7%	-8.8%
Cc1nc2ncnn2c(C)c1CCC(=O)NCc1ccccc1	-2.7	-3.0	-0.7%	·	-0.3%	11.2%
Cn1ccnc1SCC(=O)Nc1sccc1C#N	14.3	10.9*	-7.0%	2.8%	-2.1%	-0.2%
Cc1cc(/C(N)=N/OC(=O)Nc2ccc(Cl)cc2)no1	55.5*	26.9*	2.3%	-1.8%	0.6%	0.7%
CCC(=O)Nc1cccc(SC)c1	3.3	-1.3	-0.4%	0.9%	1.2%	-5.6%
Cn1cc(C(=O)Nc2ccc(F)c(Cl)c2)cn1	43.2	10.1	12.2%	4.6%	-3.5%	-9.6%
CC(=O)Nc1oc(-c2cccc3ccccc23)nc1C#N	·	·	-4.9%	-1.1%	·	·
CCC(C(=O)NCc1ccccc1Cl)n1nc(C)c2sc3ccccc3c2c1=O (configuration not stated)	·	·	·	1.6%	·	·
CCC(=O)C1CCCN(C(=O)c2ccc3nc(-c4cccc(OC)c4)oc3c2)C1 (configuration not stated)	69.3*	45.4*	-0.7%	-1.1%	-6.6%	0.7%
CCC(=O)Oc1ccc(C(=O)Nc2ccc3c(c2)OCO3)cc1	107.5*	46.4*	-2.8%	-6.9%	?	1.4%
CCOc1ccc2nc(SCC#N)c(C#N)cc2c1	24.5	21.9*	-7.3%	-4.5%	0.5%	1.7%
CC(=O)Nc1ccc(OC/C=C(\C)Cl)cc1	30.5	16.5*	-2.4%	-5.4%	-0.7%	-20.6%
O=C(CN1CCCCC1)Nc1nc(-c2ccc(Cl)cc2)cs1	-7.0	-4.2	0.2%	-2.0%	-0.2%	5.2%
COc1cccc(-n2cc(-c3ccc(F)cc3)[nH]c2=S)c1	85.6*	37.5*	-1.5%	?	-11.4%	-11.7%
O=C(NCc1ccc(Cl)cc1)c1ccc2ccccc2n1	62.7	19.8*	-6.4%	2.6%	1.0%	-26.2%
CC(C)(C)OC(=O)N/N=C\c1ccc(OC(=O)c2cccs2)cc1	97.5*	14.6	4.3%	-9.7%	2.7%	-23.7%
Cc1ccccc1-c1noc(-c2ccc(Cl)cc2)n1	25.7	24.0*	-7.3%	-5.6%	-10.0%	-4.3%
COc1ccc(CC(=O)Nc2nc(C)cs2)cc1	29.5	20.1*	0.0%	2.9%	0.6%	·
CN(CC(=O)N1CCCCC1)S(=O)(=O)c1ccc(Cl)cc1	24.1	15.4	-0.8%	-1.4%	2.9%	1.0%
Cc1ccc(C)c(NC(=S)NNC(=O)c2csc(C)c2C)c1	22.0*	17.9*	-7.1%	-7.1%	-6.2%	20.4%
CCCN1CCN(CCCNC(=O)C2CCCN(c3nc4ccc(OCC)cc4s3)C2)CC1 (configuration not stated)	12.3	0.3	6.8%	0.0%	-3.3%	-0.8%
Cc1cc(O)c(C(c2ccccc2)N2CCN(c3ccccc3)CC2)c(=O)n1Cc1ccco1 (configuration not stated)	·	·	·	-1.5%	·	·
CC(=O)Nc1cccc(-c2csc(C(C)(O)c3ccccc3)n2)c1 (configuration not stated)	·	·	·	1.7%	·	·
Cc1ccc(/C=N/OC(=O)c2nn(C)cc2Cl)cc1	89.1*	55.2*	-5.5%	2.8%	-18.3%	·
CC(=O)Nc1cccc(Oc2nc(NC(C)C)nc3cc(-c4ccccc4)sc23)c1	·	·	·	-9.7%	·	·
N#C/C(=C\c1c(N2CCCCCC2)nc2ccccn2c1=O)C(=O)NCc1ccco1	41.4	37.7*	-0.5%	-1.3%	6.8%	-3.1%
C/C(=N\N=C\c1ccccc1)c1nnn(-c2nonc2N)c1C	40.7	18.6*	0.9%	-0.4%	5.3%	-3.6%
CSc1ccc(CN(C)C(=O)c2cc3ccccc3o2)cc1	87.3*	39.2*	-0.4%	-0.4%	-3.3%	-32.2%

Assay outcomes (PubChem BioAssay)
